This passage reports activity (protection/inhibition) results from PubChem BioAssay AID651871 (Sanford-Burnham Center for Chemical Genomics, 2012).

Where “and” joins values, the source holds several entries; their conditions need not be identical. Equal values may be shown once.

In the test the test system is H9c2. The test can be described thus: protection of cardiomyocytes from stress damage, SAR follow-up, cell-based, panel, H9c2 and HL-1, ATP luminescence, set 2 (AID 651871).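 Note: cells exposed to stressor for 2 h before ATP readout; reference of the scale not given here.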 Particulars: H9c2/HL-1 cardiomyocytes, 2-deoxyglucose stress, with 2-deoxyglucose; run 10, at 79 µM (top of the series) unless noted.
As for `COc1ccc2c(c1OC)C(=O)N1c3ccccc3C(=O)N(Cc3cccc(Cl)c3Cl)C21` (stereo not drawn), the activity (protection/inhibition) is 76% and 73.8% and -3.2%. The result for `CCOC(=O)c1cccc(NC(=O)CNC(=O)c2cc(-c3cc(OC)c(OC)c(OC)c3)nc3ccccc23)c1` reads 82.3% [run 10, at 39.5 µM]; that for `COc1ccc2nc(-c3cc(OC)c(OC)c(OC)c3)cc(C(=O)NCC(=O)Nc3ccc(C(C)=O)cc3)c2c1`, 78.3%.
